# From PubChem BioAssay AID720553 (National Center for Advancing Translational Sciences (NCATS), 2013)
# In all, about 340,000 compounds went through this assay and about 3,300 (0.97%) were called active. The full list was thinned out, with actives kept by preference. Unmarked numbers belong to inactive results.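 How the source made its calls: active means maximum activity change below -70%; inconclusive means maximum activity change from -70% to -50%; inactive means maximum activity change above -50%.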
# Tested on: Potassium voltage-gated channel subfamily H member 2, brain isoform KCNH2 3.1 (human)
# Experiment: qHTS for Inhibitors of KCHN2 3.1: Mutant qHTS
# Conditions: U2OS KCNH2 3.1, thallium flux FluxOr; hits give low values
# In short: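 Measured as rate of thallium-driven FluxOr signal in transduced U2OS cells carrying the 3.1 channel, read kinetically for 2 min upon stimulation; values are rate constants scaled to DMSO control wells.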
# On the % scale 0 is the no-effect control and ±100 the full control effect.
row,SMILES,activity change
1,O=C(Nc1nonc1-c1ccc(Cl)cc1)c1ccco1,-7.1%
2,CCOC(=O)C=Cc1ccc(C(=O)OCC)[nH]1,6.88%
3,Cc1noc(C)c1COc1cccc(C(=O)Nc2cccnc2)c1,5.81%
4,Cc1onc(-c2ccccc2)c1-c1nnc(COC(=O)c2ccc(N(C)C)cc2)o1,-2.8%
5,COc1ncnc2c1ncn2CCCNCCN1CCOCC1,7.59%
6,COc1cccc(CC2(CO)CCCN(Cc3nc(-c4cccs4)oc3C)C2)c1 (stereo not given),-14.6%
7,OCC1OC(n2cnc3c(N4CCCC4)ncnc32)C(O)C1O (stereo not given),3.35%
8,CCOc1ccc(CN2CCN(CCCc3ccccc3)C(CCO)C2)cc1 (stereo not given),-77.7% (active)
9,Cc1cccc(NC(=O)N(Cc2cc3cc(C)cc(C)c3[nH]c2=O)CC2COCCO2)c1 (stereo not given),-19.5%
10,COc1ccc(C[C@H]2CN3C(=NC[C@H]3C)N2CCNC(=O)CCC2CCCCC2)cc1,-109% (active)
11,CCn1c(CNC(=O)c2ccccc2)nnc1SCC(=O)N1CCN(c2ccccc2)CC1,-7.37%
12,Nc1nnc(SCC(=O)NC2CCCc3ccccc32)s1 (stereo not given),-15.6%
13,CNC(=O)C1CCN(S(=O)(=O)c2c(C)noc2/C=C/c2cccc(C)c2)CC1,-0.856%
14,COc1ccc(-c2ccc3[nH]c4c(c3c2)CCN2C[C@H]3[C@H](C)ON(C)[C@H]3C[C@@H]42)cc1,-3.51%
15,C[C@@H]1CN([C@@H](C)CO)C(=O)CCCn2nncc2CO[C@@H]1CN(C)S(=O)(=O)c1ccc(-c2ccccc2)cc1,8.36%
16,O=C(CN1CCN(CC(=O)Nc2ccc3c(c2)OCO3)CC1)Nc1ccc(F)cc1,-109% (active)
17,COc1ccc(C(=O)NCC2CCCO2)cc1S(=O)(=O)NCc1ccc(Cl)cc1 (stereo not given),-6.01%
18,COc1ccc(NC(=O)CN(C)C(=O)c2cccc(S(=O)(=O)N3CCN(c4ccccc4)CC3)c2)cc1,-101% (active)
19,Cc1ccccc1NC(=O)Cc1nc(COC(=O)C(C)(C)Oc2ccc(Cl)cc2)cs1,0.0076%
20,Cc1cc(/C=C2/SC(=O)N(CC(=O)OC(C)C)C2=O)c(C)n1C,-7.88%
21,COc1ccc(CN2CCNC(=O)C2CC(=O)NCc2cn[nH]c2-c2ccccc2)c(F)c1 (stereo not given),-3.5%
22,Cc1cc(=O)c2ccc(NC(=O)c3ccccc3)cc2[nH]1,3.07%

row,SMILES,activity change
1,CC(C)N(Cc1nc(-c2ccc3c(c2)OCO3)no1)CC1CCC(=O)N1 (stereo not given),-93.2% (active)
2,Cc1ccc2c(CN3CCN(S(=O)(=O)c4ccccc4C(F)(F)F)CC3)cc(=O)oc2c1,-74.7% (active)
3,CC(C)Oc1ccc(CCc2n[nH]c(=S)n2Cc2ccccc2)cc1,3.01%
4,CC(=O)Nc1ccc(OCC(O)CN2CCN(c3ccccc3Cl)CC2)cc1 (stereo not given),-1.41%
5,O=C1OCCC1=COCCCCOC=C1CCOC1=O,5.66%
6,Cc1cc(-c2ccc(C)c(S(=O)(=O)Nc3ccc(S(N)(=O)=O)cc3)c2)on1,6.07%
7,Cc1ccc2sc(N(CCN(C)C)C(=O)/C=C/c3cccs3)nc2c1C,-90.5% (active)
8,O=C(CCN1C(=O)c2ccccc2C1=O)Nc1cccc(F)c1,3.35%
9,COc1ccc(/C=C(\NC(=O)c2ccccc2)C(=O)NCCN2CCOCC2)cc1OC,-4.51%
10,C[C@@H]1CN([C@@H](C)CO)C(=O)CCCn2cc(nn2)CO[C@H]1CN(C)S(=O)(=O)c1ccc(-n2cccn2)cc1,7.17%
11,CCOc1ccc(NC(=O)CN2CCN(CC(=O)Nc3ccc(OC)cc3)CC2)cc1,-89.9% (active)
12,N#Cc1cccc(Nc2c3c(nc4ccccc24)CCCC3)c1,-94.8% (active)
13,CC1=C(C(=O)N(C)C)CC(CC(=O)NCCc2ccccn2)C(=O)N1CCC1=CCCCC1 (stereo not given),6.34%
14,Cc1ccc(C(=O)N[C@H](C(=O)N2CCN(c3ncccn3)CC2)C(C)C)cc1,5.87%
15,COc1cccc(/C=N/NC(=O)C(=O)N2CCCC2)c1,-74.7% (active)
16,CC(C)C1CCN(C(=O)C2CCC(=O)N(C3CCCCCC3)C2)CC1 (stereo not given),-5.43%
17,Cc1nc(N2CCN(c3ccccn3)CC2)c2c(C)c(C(=O)Nc3ccc(F)cc3)sc2n1,-101% (active)
18,CCOC(=O)CSc1nnc(CNC(=O)c2ccco2)n1-c1ccc(F)cc1,-10.2%
19,O=C(NCC(F)(F)F)c1ccc(S(=O)(=O)NCCc2ccc3c(c2)OCCO3)cc1,-2.33%
20,Cc1ccc([C@H]2C[C@H](O)[C@@H](n3cc(COC(=O)c4ccccc4)nn3)CN2CC2CCCCC2)cc1,1.72%
21,CCOC(=O)c1c(S(=O)(=O)Nc2ccc(CN3CCC(C)CC3)cc2)c(C)n(C)c1C,-4.58%
22,COC(=O)c1ccc(/C=N/NC(=O)C(=O)N2CCCCCC2)cc1,2.79%

row,SMILES,activity change
1,CC(C)=CCCC(C)CN1CCC(n2nccc2NC(=O)c2ccccc2)CC1 (stereo not given),-34.5%
2,O=C(Nc1c(-c2ccccc2)nc2c(Br)cc(Br)cn12)c1ccco1,-72.2% (active)
3,CCCc1ccc(OCC(O)CN2CCN(C(=O)OCC)CC2)cc1 (stereo not given),-6.68%
4,CCN(CC(=O)Nc1ccc(NC(C)=O)cc1)C(=O)C1CC(=O)N(c2ccc3c(c2)OCCO3)C1 (stereo not given),0.735%
5,C[C@@H]1CN([C@H](C)CO)C(=O)c2cc(-c3ccc(F)cc3)cnc2O[C@H]1CN(C)C(=O)c1ccc(F)cc1,-4.52%
6,CCC(C)(C)n1nnnc1C(c1ccccc1OC)N1CCSCC1 (stereo not given),-86.1% (active)
7,CC1CC(NC(=S)N(C)C)CC(C)(C)C1 (stereo not given),-0.254%
8,CCOC(=O)Cn1c(-c2cccnc2Cl)nc2ccccc21,-86.5% (active)
9,O=C(CSc1nnc(-c2cnccn2)n1Cc1ccco1)c1ccc(Cl)c(Cl)c1,-196% (active)
10,O=C(Nc1nnc(-c2ccccc2)o1)c1cc(-c2cccs2)nc2ccccc12,-3.38%
11,O=C(NCCN1CCOCC1)c1cccc(S(=O)(=O)Nc2ccc(F)cc2)c1,-9.37%
12,Cc1ccccc1S(=O)(=O)N1[C@@H](c2cccc(Cl)c2)C(C(=O)O)=CC[C@H]1c1ccc(Cl)cc1,10%
13,O=C(Oc1ccc(Br)cc1C(=S)N1CCOCC1)c1cccc([N+](=O)[O-])c1,-8.06%
14,CC(=O)c1ccc(OCC(O)CN2CCN(S(=O)(=O)c3cccc(Br)c3)CC2)cc1 (stereo not given),-4.78%
15,CCCCCCn1c(=O)n2n(c1=O)C[C@]1(OC(=O)NCc3ccc(OC)c(OC)c3)CN(S(=O)(=O)c3ccc(C)cc3)C[C@]1(O)C2,-6.76%
16,CCOC(=O)N1CCN(CCC(=O)Nc2ccccc2)CC1,12.9%
17,O=S1(=O)CCN(C2CCCCCCCCCCC2)CC1,-0.635%
18,O=S1(=O)CCN(Cc2ccccc2)CC1,-7.16%
19,COc1ccc(C(CNC(=O)CSc2ccccc2)N2CCOCC2)cc1 (stereo not given),1.87%
20,Cc1c(NC(=O)COC(=O)/C=C/c2cccc(F)c2)c(=O)n(-c2ccccc2)n1C,1.3%
21,COC(=O)c1c(NC(=O)c2ccccc2F)sc2c1C(C(=O)OC)CC2 (stereo not given),-2.07%
22,COc1ccc(/C=C2\SC(=S)N(CCC(=O)N3CCOCC3)C2=O)cc1OC,-2.83%

row,SMILES,activity change
1,O=[N+]([O-])c1ccc(N2CCN(CC(O)COc3ccccc3)CC2)cc1 (stereo not given),-90.3% (active)
2,Cc1ccc2[nH]c(=O)c(CN(CC3COCCO3)C(=O)Nc3ccccc3C)cc2c1 (stereo not given),-106% (active)
3,O[C@@H]1C[C@H](c2ccccc2)N(Cc2cccs2)C[C@H]1n1cc(C2CC2)nn1,-10.3%
4,CC(OC(=O)c1ccc(NC(=O)CC#N)cc1)C(=O)Nc1ccc(S(=O)(=O)N2CCCC2)cc1 (stereo not given),8.99%
5,Cc1ccc([C@H]2C[C@H](O)[C@@H](n3cc(COC(=O)c4ccccc4)nn3)CN2C(=O)C2CCCCC2)cc1,-7.68%
6,COc1ccc(C(=O)N2CCC(C(=O)Nc3ccc(C)cc3)CC2)cc1,-27%
7,COc1cc(NC(=O)c2ccccc2NS(=O)(=O)c2ccc(Cl)s2)cc(OC)c1,-9.39%
8,O=C(NCCN1CCOCC1)/C(=C/c1ccc(F)cc1)NC(=O)c1ccccc1,-9.2%
9,CC1CN(C(=O)CCC(=O)NCc2cccnc2)c2ccccc2O1 (stereo not given),27.3%
10,COc1ccccc1-n1c(SCC(=O)Nc2ccc(Cl)cc2)nc(O)c(Cc2ccccc2)c1=O,4.83%
11,C[C@@H]1CN([C@@H](C)CO)C(=O)c2cc(NS(C)(=O)=O)ccc2O[C@@H](C)CCCCO[C@H]1CN(C)C(=O)Nc1ccc2c(c1)OCO2,11.4%
12,CN(CCN1CCOCC1)Cc1nc(-c2ccc3c(c2)OCO3)no1,3.94%
13,C[C@H]1CN([C@@H](C)CO)S(=O)(=O)c2ccc(-c3cccc(F)c3)cc2O[C@@H]1CN(C)C,-7.52%
14,O=C(COc1ccc(Br)cc1)OCC(=O)c1ccc[nH]1,-1.12%
15,CC(C)(C)c1ccc(C(=O)NCc2nnc(SCC(=O)N3CCCc4ccccc43)n2-c2ccccc2)cc1,-6.73%
16,O=C(Nc1ccc(C(=O)O)cc1)/C(=C/c1ccc([N+](=O)[O-])cc1)NC(=O)c1ccccc1,0.484%
17,CCOc1ccc(-c2nc(N)ncc2-c2ccccc2OC)c(O)c1,-18.2%
18,C=CCn1c(C23CC4CC(CC(C4)C2)C3)n[nH]c1=S,-5.08%
19,CSc1ncnc2c1ncn2CCCNCc1cccs1,3.07%
